Experimental data: PubChem BioAssay (NCI)
This is part of a sample that, as a whole, favours compounds with a hit. Of some 83,000 tested, about 20% had one in any assay.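 Results are percent growth after 48 hours of single-concentration exposure. 100 means growth as in untreated cells, lower positive values show inhibition; negative values down to -100 show cell death.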 Unmarked numbers belong to inactive results. Active and inactive are the calls of the source. Rule for the calls: active = growth percent below 10; inactive = the rest.

How the values were obtained:
Experiment in all cases: NCI-60 one-dose screen, 48 h (100 = growth as untreated, 0 = no growth, -100 = all killed)
Settings in all cases: 10 µM unless noted
DU-145 prostate = tested on: DU-145 prostate
K-562 leukemia = tested on: K-562 leukemia
MALME-3M melanoma = tested on: MALME-3M melanoma
MDA-MB-231 breast = tested on: MDA-MB-231 breast
RXF 393 renal = tested on: RXF 393 renal
SF-268 CNS = tested on: SF-268 CNS
SF-295 CNS = tested on: SF-295 CNS
SF-539 CNS = tested on: SF-539 CNS
UACC-257 melanoma = tested on: UACC-257 melanoma
M14 melanoma = tested on: M14 melanoma
HCT-15 colon = tested on: HCT-15 colon
HT29 colon = tested on: HT29 colon
SNB-75 CNS = tested on: SNB-75 CNS
SNB-19 CNS = tested on: SNB-19 CNS
U251 CNS = tested on: U251 CNS
PC-3 prostate = tested on: PC-3 prostate
SK-MEL-5 melanoma = tested on: SK-MEL-5 melanoma
UACC-62 melanoma = tested on: UACC-62 melanoma
LOX IMVI melanoma = tested on: LOX IMVI melanoma
SK-MEL-28 melanoma = tested on: SK-MEL-28 melanoma

Structure (SMILES)	growth (DU-145 prostate)	growth (K-562 leukemia)	growth (MALME-3M melanoma)	growth (MDA-MB-231 breast)	growth (RXF 393 renal)	growth (SF-268 CNS)	growth (SF-295 CNS)	growth (SF-539 CNS)	growth (UACC-257 melanoma)	growth (M14 melanoma)	growth (HCT-15 colon)	growth (HT29 colon)	growth (SNB-75 CNS)	growth (SNB-19 CNS)	growth (U251 CNS)	growth (PC-3 prostate)	growth (SK-MEL-5 melanoma)	growth (UACC-62 melanoma)	growth (LOX IMVI melanoma)	growth (SK-MEL-28 melanoma)
C=C1C(=O)O[C@H]2[C@H]1CC/C(Cn1cc(CCC)nn1)=C\CC[C@@]1(C)O[C@@H]21	28.7%	4.94% (active)	4.68% (active)	12.2%	-70.2% (active)	67.9%	71.6%	-25% (active)	19.1%	12.1%	-1.47% (active)	-9.05% (active)	75.8%	73.3%	73.7%	64.4%	53.1%	4.67% (active)	-29.3% (active)	7.96% (active)
Clc1ccc(-c2cc(-c3ccccc3)nc(NCCNc3ccnc4cc(Cl)ccc34)n2)cc1	13.1%	0.266% (active)	-62.7% (active)	-69.2% (active)	26%	3.04% (active)	73.2%	74.5%	13.3%	-69.7% (active)	-72.7% (active)	-16.2% (active)	75.7%	44.7%	-85.9% (active)	16.3%	30.7%	69%	-76.7% (active)	-62.1% (active)
NC(=O)c1c(NC(=O)c2cccs2)sc2c1CCC(=O)C2	80.3%	10.3%	67%	26.1%	46.4%	30.3%	86.9%	-3.38% (active)	63.7%	26.1%	16.2%	46.3%	28.3%	40.2%	14.9%	10.5%	71.5%	4.69% (active)	30.3%	50.7%
COC(=O)C(Cc1ccccc1)NC(=O)c1ccc(NC(=O)c2[nH]c(C)c(Cl)c2Cl)c(OC(C)C)c1 (stereo not given)	77.6%	42.1%	71.4%	66.3%	128%	86.4%	87.5%	-17.9% (active)	101%	51.3%	40.5%	58%	62.6%	42.8%	22.3%	11.4%	97.7%	90.6%	34.1%	102%
Cc1ccc(S(=O)(=O)N2CCC(=O)c3ccccc32)cc1	62%	40.2%	84.9%	72.9%	61%	80.2%	86.6%	55.1%	77.8%	62%	42.9%	68.4%	42.8%	69.4%	49.4%	74.8%	63.3%	67.7%	76.4%	80.3%
COC(=O)/C=C1/SC(=Nc2ccc([N+](=O)[O-])cc2)N(CCc2c[nH]c3ccc(O)cc23)C1=O	57.3%	52.5%	68.6%	61.1%	27.3%	43.7%	59.5%	66.2%	55.8%	46%	46.9%	42.6%	54.4%	40.3%	36.3%	38.6%	50.5%	30.1%	-21.9% (active)	52.7%
CCCn1nc(C(=O)N(C)Cc2ccccc2)c2c1CCC(N1CCc3ccccc31)C2 (stereo not given)	109%	86.7%	112%	108%	90.3%	96.4%	92.1%	104%	109%	99%	96.3%	102%	100%	90.2%	96.9%	77.2%	99.7%	85.2%	100%	106%
C=C1C(=O)O[C@H]2[C@H]1CC/C(CNC(=O)c1c[nH]c3ccc(F)cc13)=C\CC[C@@]1(C)O[C@@H]21	-58.5% (active)	-19.3% (active)	-2.58% (active)	11.7%	-84.9% (active)	42.8%	67.7%	-42.6% (active)	-68.4% (active)	-26.1% (active)	-69.6% (active)	-59.5% (active)	45%	61.3%	31.7%	31.8%	61.4%	-37.3% (active)	-88.4% (active)	-24.3% (active)
O=C(O)[C@@H](Cc1ccc2ccccc2c1)NC(=O)n1c2ccccc2c2ccccc21	19.4%	11.6%	22%	15.6%	14.6%	42.5%	11.6%	1.16% (active)	57.7%	4.26% (active)	21.1%	4.59% (active)	20.1%	25.4%	14.8%	26.7%	3.91% (active)	18.3%	35.9%	63.3%
C[C@@H]1O[C@@H](O[C@@H]2C[C@H](c3ccc4c(c3O)C(=O)C3=C(C4=O)[C@@]4(O)C(=O)C[C@](C)(O)C[C@@]4(O)C=C3)O[C@H](C)[C@H]2O)CC[C@@H]1O[C@H]1C[C@@H](O)[C@H](O)[C@@H](C)O1	110%	94.4%	65.4%	105%	113%	87%	102%	100%	98.4%	110%	94.8%	108%	90.7%	100%	98.7%	96%	101%	97.8%	94.6%	116%
CN1CCN(CCOc2ccc(-c3cnc4c(-c5ccc(F)cc5)cnn4c3)cc2)CC1	42.2%	-6.74% (active)	53.5%	55.1%	48.8%	56.9%	81%	49.5%	28.4%	-29.8% (active)	-15.8% (active)	1.11% (active)	68%	82%	38.2%	47.5%	61.2%	50.7%	-78.5% (active)	79.4%
Fc1ccc2[nH]cc(-c3nc(-c4c[nH]c5ccncc45)cs3)c2c1	-0.992% (active)	-41.7% (active)	-85.3% (active)	-59.8% (active)	-84.6% (active)	-31.5% (active)	-74.1% (active)	-92.6% (active)	-67.8% (active)	-66.4% (active)	-50% (active)	-62.9% (active)	-31.6% (active)	-48.4% (active)	-81.8% (active)	7.43% (active)	-94.6% (active)	-75.3% (active)	-92.3% (active)	-92.1% (active)
COC(=O)c1ccc(NC(=O)Nc2ccc(C(=O)OC)cc2)cc1	121%	90.6%	123%	94.1%	112%	115%	121%	112%	104%	103%	93%	82.4%	113%	97.2%	113%	82%	102%	82.3%	98.1%	102%
O=C1NC(=O)/C(=C/c2c(-c3ccccc3)nc3sc(COc4ccccc4)nn23)S1	105%	82.6%	102%	73.3%	112%	106%	94.3%	103%	104%	96.1%	97.2%	117%	108%	95.6%	96.7%	111%	97.9%	90%	57%	110%
CC1(C)OB(O)c2cc(-c3nc4ccc5[nH]ncc5c4c4c3CCCC4)ccc21	54.8%	44.5%	60.5%	47.9%	35.3%	57.4%	63.1%	73.6%	77.5%	52%	38.2%	56.3%	75%	90.6%	61.8%	41.3%	-67.9% (active)	37.7%	42%	87.4%
